Common to all, as to experiment: NCI-60 one-dose screen, 48 h (100 = growth as untreated, 0 = no growth, -100 = all killed)
Holding throughout (conditions): 10 µM unless noted

In experiment [1] the test system is SK-MEL-2 melanoma.
Experiment [2] deals with EKVX NSCLC.
For experiment [3], the system named is SN12C renal.
The test system of experiment [4] is TK-10 renal.
In experiment [5] the test system is ACHN renal.
Experiment [6] deals with CAKI-1 renal.
Experiment [7] deals with A498 renal.
Experiment [8] relates to CCRF-CEM leukemia.
Experiment [9] relates to MOLT-4 leukemia.
Experiment [10] relates to UO-31 renal.

Our source for the growth values is PubChem BioAssay (NCI).

Molecules are shown by their SMILES. About 83,000 compounds went through this panel and 20% of them were active in at least one assay; those are over-represented in the sample as a whole.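 The endpoint reported here, percent growth, reads 100 for growth as untreated, 0 for no net growth and -100 for all cells dead.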 Unmarked numbers belong to inactive results. Activity calls are given as the source filed them. The calls were made as follows: active = growth percent below 10; inactive = the rest. Where a SMILES comes first, the peptide text is derived from it. [ ]: non-standard residue; d: D form. ξ: configuration not given here. ξD = NC(CC(=O)O)C(=O)O

For `NCC(=O)NC(CC(=O)O)C(=O)O` (centres undefined) (H-Gly-[ξD]-OH), the growth in experiment [1] was 111%; in experiment [2] it was 94.7%; in experiment [3], 99%; in experiment [4] it was 97.7%; in experiment [5] it was 106%; in experiment [6], 89.8%. The results for the growth in [7], in experiment [8] and in experiment [9] were 105%, 79.3% and 109%, respectively.

For `COc1ccc2c(c1)c(CC(=O)O)c(C)n2C(=O)c1ccc(Cl)cc1`, the growth is 106% in experiment [1]; 95.9% in experiment [2]; 97.4% in experiment [3]; 65.6% in experiment [10]; 95.3% in experiment [5]; 88.1% in experiment [6]. Moreover, the growth in [7] was 81.9%; in [8], 89.7%; in [9], 113%.

For the compound `CCN(CC)c1ccc(/C=C\C(=O)c2ccc(NC(C)=O)cc2)cc1`, the growth was 76.8% in [1]; 79.1% in [2]; 48.9% in experiment [3]; 92.4% in experiment [4]; 61.4% in experiment [5]; 54.9% in experiment [6]. For the same compound, the growth was 71.6% in experiment [7] and 82.9% in experiment [8].

For the compound `CC(C)c1ccc(C(=O)OC2CCCC2)cc1`, the growth in experiment [1] is 105%; in experiment [2] it was 92.6%; in experiment [3], 97.5%; in experiment [10] it was 99.6%; in experiment [5], 99.5%; in experiment [6] it was 98.8%. In addition, the growth in [7] is 117%; in [8], 89.8%; in experiment [9], 110%.

Regarding `O=C(Cc1nc2cc(Cl)c(Cl)cc2nc1CC(=O)c1ccccc1)c1ccccc1`, the growth in experiment [1] is 90.2%; in experiment [2], 51.4%; in experiment [3] it was 75.4%; in experiment [4], 119%; in experiment [5], 59.2%; in experiment [6], 68.6%. For the same compound, the growth in experiment [7] was 125%; in experiment [8], 27.1%; in experiment [9], 28.9%.

On to `O=C(NOC(=O)c1ccccc1)c1ccccc1`, for which the growth in [1] was 97%; in [2], 95.7%; in experiment [3] it was 108%; in experiment [4], 97.8%; in experiment [5] it was 101%; in experiment [6] it was 86.5%. Further, the results for the growth in experiment [7], in experiment [8] and in experiment [9] were 94.6%, 70.6% and 93%, respectively.

`COc1cc(NCc2ccc3nc(N)nc(N)c3c2C)cc(OC)c1OC` (tested in a mixture with another compound): the growth in experiment [1] is 61.8%; in experiment [2], 55.8%; in experiment [10], 34.9%; in [4], 31.1%; in experiment [5], 23.8%; in experiment [6], 25.4%. Also, the growth in [7] was 32.9%; in experiment [8] it was 19.9%; in [9], 20.6%.

For the compound `CCCCCCCCCCCC[S+](C)CC(=O)[O-]` (centres undefined), the growth in experiment [1] was 51.7%; in [2], 22.2%; in [3], 13.7%; in experiment [4], 20.6%; in [5], 61.4%; in [6] it was 38.7%. Also, the growth in experiment [7] is 95.4%; in [8], 11.9%; in experiment [9], 32.9%.

On to `O=C(Cc1nc2cc(Cl)c(Cl)cc2nc1CC(=O)c1cccnc1)c1cccnc1`, for which the growth was 113% in experiment [1]; 54% in [2]; 75% in [3]; 141% in [4]; 60.9% in [5]; 72.5% in experiment [6]. The results for the growth in experiment [7], in [8] and in experiment [9] were 133%, 31.4% and 38.8%, respectively.

For the compound `CCNc1nnnn1CC`, the growth is 122% in experiment [1]; 94.5% in experiment [2]; 108% in [10]; 106% in [4]; 110% in experiment [5]; 99.4% in [6]. The figures for the growth in [7], in experiment [8] and in experiment [9] were 83.8%, 103% and 116%, respectively.

Take `CCOC(=O)C1=C(C(=O)c2ccccc2)C(c2cccc([N+](=O)[O-])c2)C(C(=O)c2ccccc2)=C(C(=O)OCC)N1`: the growth was 105% in experiment [1]; 87.9% in experiment [2]; 93.7% in experiment [3]; 112% in experiment [4]; 88.4% in experiment [5]; 79.6% in experiment [6]. Further, the growth is 104% in experiment [7], 65% in experiment [8] and 52.2% in [9].

In the case of `O=C(Cc1ccccc1)C(F)(F)F`, the growth was 107% in experiment [1]; 99.1% in [2]; 93.7% in experiment [10]; 103% in experiment [4]; 106% in experiment [5]; 89.8% in experiment [6]. The growth in experiment [7] was 102%; in experiment [8] it was 98.4%; in experiment [9], 82.7%.

In the case of `Clc1ccc(Cc2nc3ccccc3s2)cc1`, the growth in [1] was 110%; in experiment [2] it was 86.5%; in experiment [10], 61.2%; in experiment [4], 119%; in experiment [5] it was 98.5%; in experiment [6] it was 96.3%. For the same compound, the growth in experiment [7] is 117%; in experiment [8] it was 93.1%; in [9], 92.6%.

Take `C/C(=N\NC(=S)N1CC2CCC(CC2)C1)c1ccccn1`: the growth is 13.7% in experiment [1]; -6.66% (active) in [2]; -8.11% (active) in experiment [10]; 21.6% in experiment [4]; 15.1% in experiment [5]; 0.118% (active) in experiment [6]. Moreover, the growth in [7] was -12.4% (active); in experiment [8] it was 3.63% (active); in experiment [9] it was 3.87% (active).

In the case of `Clc1ccccc1C(c1ccccc1)(c1ccccc1)n1ccnc1`, the growth is 48.3% in experiment [1]; 25.9% in [2]; 48.2% in experiment [3]; 12.1% in experiment [10]; 32.7% in experiment [5]; 20.6% in experiment [6]. In addition, the results for the growth in [7], in [8] and in [9] were 58.7%, 21.5% and 17.3%, respectively.
